# In PubChem BioAssay AID485349 (National Center for Advancing Translational Sciences (NCATS), 2010):
# Screen size: about 320,000 compounds; about 620 (0.19%) were called active. What follows is part of a selection rich in actives, with near analogues and random picks from the rest. Entries that show only a call come without a potency. Unmarked numbers belong to inactive results. Calls follow the shape of the dose curve; as a rule, active = well fitted activation curve with a large enough effect; inconclusive = small, poorly fitted or top-dose-only effect; inactive = no such curve, though single readings can be large or run the other way.
# Experiment: qHTS Assay for Identifying a Potential Treatment of Ataxia-Telangiectasia; also: nearly all actives have a fitted effect of over 45% in size
# Conditions: F2112 A-T fibroblasts, KAP-1 phosphorylation AlphaLISA, neocarzinostatin DNA damage 30 min before lysis; series mostly up to 57.5 µM
# Outline: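 hTERT-immortalized A-T patient fibroblasts (F2112), 500 cells/well in OPTI-MEM, 1% FBS, got compounds for 60 min, then NCS for 30 min at 37C. Lysates were then assayed for phospho-KAP-1 by AlphaLISA (anti-pKAP1 donor, anti-KAP1 acceptor beads), 6 hr at 25C.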
# Potency is read from the fitted curve at half-maximal effect.
SMILES,Potency,activation
C#CCOCCOCCOCCNc1nc(N2CCN(C(=O)[C@H](CCC(=O)O)n3cc(C(N)CO)nn3)CC2)nc(N2CCN(C(=O)[C@H](CCCCN)n3cc(C(N)[C@H](C)CC)nn3)CC2)n1 (some centres not stated),inactive,
O=C(CN1C(=O)CC(c2ccccc2)=Nc2ccccc21)NC1CCCCC1,inactive,
COc1ccc(C2=NN(C(C)=O)C(c3ccccc3)C2)cc1 (configuration not stated),inactive,
CCCS(=O)(=O)Nc1ccc(-c2cn3c(n2)SCC3)cc1,inactive,
CCOC(=O)N1CCC(Nc2c(NCCCN3CCN(c4ccc(OC)cc4)CC3)c(=O)c2=O)CC1,11.2 µM (active),
OCCCNc1nccc(-c2cc(Nc3cccc(Cl)c3)ncn2)n1,inactive,
COc1ccc(C2=NN(c3ccccc3)C(c3cccs3)C2)cc1 (configuration not stated),inactive,
Cc1cccc(-n2c(SCC(=O)Nc3cccc(S(=O)(=O)NC4=NCCCCC4)c3)nc3ccccc3c2=O)c1C,inactive,
N=c1ccn(CC(=O)NC(N)=O)c2ccccc12,inactive,
CCCNC(=O)N1CCN(C(=O)NCCC)CC1,inactive,
O=C(NCc1ccco1)/C(=C/c1ccco1)NC(=O)c1ccccc1,inactive,
Cc1cccc2c1-c1sc(C(=O)NCCCN3CCc4ccccc4C3)cc1CO2,inactive,
COc1ccc(OCc2nnc3n2N=C(c2ccccc2)C(CC(=O)O)S3)cc1 (configuration not stated),inactive,
CC(C)Cc1ccc(S(=O)(=O)N2CCN(C(=O)c3ccco3)CC2)cc1,inactive,
CC(=O)C1=C(O)C(=O)N(c2ccc(S(N)(=O)=O)cc2)C1c1ccccc1F (configuration not stated),inactive,
CCCCn1nnnc1NCc1cc(OC)c(OC)c(OC)c1,inactive,
Fc1ccc(CNCc2ccc(Br)cc2)cc1,inactive,
Cn1c2cc(B(O)O)sc2c2cnn(Cc3ccccc3F)c(=O)c21,inactive,
O=C(NCc1cccs1)C1CCN(S(=O)(=O)c2ccc(Cl)cc2)CC1,inactive,
Cc1c(N=Nc2ccc(N(C)C)cc2)c(=O)n(-c2ccccc2)n1C,inactive,
COc1cccc(C2CC(c3cccs3)=NN2C(=O)CSC2=NCCS2)c1OC (configuration not stated),inactive,
CC1(C)Cc2cccc(OCC(=O)N3CCN(c4ccc([N+](=O)[O-])cc4)CC3)c2O1,inactive,
COc1cc(/C=C/C(=O)OCC(=O)c2ccccc2)cc(OC)c1OC,inactive,
N#CC(Cc1cc2ccccc2n1S(=O)(=O)c1ccccc1)OCc1ccccc1 (configuration not stated),inactive,
CCCCNC(=O)C(C)N(CCN(C)C)C(=O)CCCN1C(=O)NC(c2ccc(Cl)cc2)C(C(=O)OCc2ccccc2)=C1C (configuration not stated),inactive,
COCCn1c(C)cc(C(=O)COC(=O)/C=C/c2cccc(OC)c2)c1C,inactive,

SMILES,Potency,activation
Fc1ccc(N2N=C(c3cccs3)CC2c2ccco2)c(F)c1 (configuration not stated),28.2 µM (active),
CCOc1ccc(N(CC(=O)Nc2ccccc2F)S(=O)(=O)c2c(C)[nH]c(=O)[nH]c2=O)cc1,inactive,
CC(CCN1CCN=C1N(C)C)c1ccccc1 (configuration not stated),inactive,
O=C(NCCc1csc(-c2ccccc2)n1)c1ccccc1F,22.4 µM (active),
COc1ccc(C2CC(c3cccs3)=NN2c2ccccc2)cc1 (configuration not stated),28.2 µM (active),
CCCNC(=O)CCn1nc(-c2ccccc2)c2ccccc2c1=O,inactive,
CNC(=S)N1N=C(c2ccccc2)CC1c1ccc(Br)cc1 (configuration not stated),inactive,
CCCCNC(=O)CCn1nc(-c2ccc(Cl)cc2)ccc1=O,inactive,
CC[C@]1(C(=O)OC)[C@H]2C(=O)N(Cc3ccccc3)C(=O)[C@H]2[C@H]2CN=C(SCc3ccccc3)N21,inactive,
CCOC(=O)c1c(CNCc2ccccc2F)c2sc(C)cc2n1C,inactive,
O=C(NCC1CCCO1)c1ccc(S(=O)(=O)Nc2ccc(F)cc2)cc1 (configuration not stated),inactive,
CCCCNC(=O)C(C)N(CCN(C)C)C(=O)CCCCCN1C(=O)NC(c2ccc(Cl)cc2)C(C(=O)OCc2ccccc2)=C1C (configuration not stated),inactive,
O=C(COC(=O)Cc1ccccc1F)NCCc1ccccc1,inactive,
CC(Sc1nn(-c2ccc(Cl)cc2)c(=S)s1)C(=O)NCC1CCCO1 (configuration not stated),inactive,
COc1ccc(NC(=O)CN2CCN(S(=O)(=O)c3ccc(F)cc3)CC2)cc1Cl,inactive,
COc1ccc(NC(=S)NCC2CCN(c3ccc(OC)cc3)C2)cc1 (configuration not stated),inactive,
CCCCCCCCCCCCN1C(=O)CSC1c1cccnc1 (configuration not stated),inactive,
Cc1ccccc1C1CC(c2cccs2)=NN1S(C)(=O)=O (configuration not stated),inactive,
CC(C)N(C(=O)[C@H]1C[C@H](CC(=O)NC(C)(C)C)C(=O)N2CCc3c([nH]c4ccc(Cl)cc34)[C@]12C)C(C)C,inactive,
CC(=O)Oc1ccc(C(C)=O)c2c1OCCO2,inactive,
CCOC(=O)C1=C(C)N(C[C@@H]2CC[C@@H](Cc3ccc(-c4ccccc4)cc3)O2)C(=O)NC1c1ccc([N+](=O)[O-])cc1 (some centres not stated),inactive,
COc1ccnc2c1c(=O)n(Cc1cccc(F)c1)c(=O)n2C,inactive,
CC1(C)CCSC(/C=C/c2ccccc2)=N1,inactive,
CCOC(=O)N1CCC(Nc2c(NCCCN3CCN(CC)CC3)c(=O)c2=O)CC1,inactive,
COc1ccc(N(CC(=O)Nc2ccc(C)cc2C)S(=O)(=O)c2ccccc2[N+](=O)[O-])c(OC)c1,,2.47% [at 11.5 µM]
CCOC(=O)N1CCC(Nc2c(NCCN3CCN(c4cccc(Cl)c4)CC3)c(=O)c2=O)CC1,inactive,

SMILES,Potency,activation
CN(Cc1nc(-c2cnccn2)no1)Cc1n[nH]c2c1CCCCC2,31.6 µM (active),
COc1ccc(-c2sc3ccc(OC)cc3c2C#Cc2ccccn2)cc1,inactive,
CS(=O)(=O)c1ccc(Cl)c(NC(=O)COC(=O)c2cccc(S(=O)(=O)N3CCCC3)c2)c1,inactive,
COc1ccc2[nH]c3c(c2c1)CCN1C(=O)C(CC(=O)NCCCN(C)C)C[C@H](C(=O)N2CCOCC2)[C@@]31CCC1CCCC1 (some centres not stated),inactive,
C#CCOCCOCCOCCNc1nc(N2CCN(C(=O)[C@H](CCC(=O)O)n3cc(C(N)CO)nn3)CC2)nc(N2CCN(C(=O)[C@H](CCCCN)n3cc(C(N)CC(C)C)nn3)CC2)n1 (some centres not stated),31.6 µM (active),
O=S(=O)(NCCc1csc(-c2ccccc2)n1)c1cccnc1,inactive,
CN(Cc1cc2cc(F)ccc2[nH]1)Cc1nc(-c2cnccn2)no1,inactive,
CNC(=S)NNC(=O)c1oc2nc(-c3ccccc3)cc(-c3ccco3)c2c1N,39.8 µM (active),
O=C(NCCC(=O)N1O[C@@H]2C=C[C@H]1C2)OCC1c2ccccc2-c2ccccc21,,-1.69% [at 11.5 µM]
COc1ccc2sc(-c3ccc(N(C)C)cc3)c(C#CCO)c2c1,31.6 µM (active),
CCOC(=O)c1c(C)[nH]c(C)c1S(=O)(=O)NCCCc1ccco1,inactive,
C/C=C\C=C\C(=O)N1CC2(CC(c3cccc(NC(=O)/C(C)=C\C)c3)=NO2)C[C@H]1C(N)=O (some centres not stated),25.1 µM (active),
COc1ccc(-c2nc(CCNC(=O)c3ccc(Br)o3)cs2)cc1,inactive,
CC[C@]1(C(=O)OC)[C@H]2C(=O)N(C)C(=O)[C@H]2[C@H]2CN(C)C(=NCc3ccccc3)N21,inactive,
CCCCNC(=O)OC(C)CNC(=O)OC (configuration not stated),inactive,
O=C(O)c1ccc2c3c(cccc13)C(=O)N(OS(=O)(=O)c1ccccc1)C2=O,inactive,
COC(=O)[C@@H]1C[C@@]2(O)[C@H](O)[C@H](O)[C@H](O)C[C@H]2N1Cc1ccc(C(C)(C)C)cc1,inactive,
CCN(CC)C(=O)[C@H]1C[C@H](CC(=O)NCC23CC4CC(CC(C4)C2)C3)C(=O)N2CCc3c([nH]c4cc(CCC(=O)N(C)C)ccc34)[C@]12C,,5.14% [at 11.5 µM]
CN(CC(=O)Nc1ccc(F)c(F)c1F)C(=O)C1CC(=O)N(C2CCCC2)C1 (configuration not stated),inactive,
Cc1ccc(C(=O)N/C(=C\c2ccco2)C(=O)NC2CCS(=O)(=O)C2)cc1 (configuration not stated),10 µM (active),
CC(C)(C)c1cc2cccnc2n1Cc1cccc(F)c1,28.2 µM (active),
Cc1cc(C(C)(C)C)n2nc(C)c(-c3ccccc3)c2n1,inactive,
COC(=O)c1ccc(C2C(Oc3ccccc3C)C(=O)N2CCc2ccc(OC)c(OC)c2)cc1 (configuration not stated),inactive,
CC[C@]12c3[nH]c4ccc(OC)cc4c3CCN1C(=O)C(CC(=O)NCc1ccco1)C[C@@H]2C(=O)N1CCN(C(=O)C2CC2)CC1 (some centres not stated),inactive,
CC(=O)c1nc2ccccc2n1Cc1ccccc1,inactive,
